From paper PMC7862700, “An all-to-all approach to the identification of sequence-specific readers for epigenetic DNA modifications on cytosine” come the findings set out here.

Assay in all cases: DAPPL (digital affinity profiling via proximity ligation, sequencing); 10 mM Tris-HCl pH 7.5, 50 mM NaCl, 1 mM DTT, 4% glycerol, room temperature, 30 min; GST-TFs on glutathione beads, 16-mer random dsDNA library, 0.1% formaldehyde crosslink after washing; high values mean tight binding
Holding throughout (details): protein: recombinant; tags: N-terminal GST; dsDNA, one strand shown

Assay [1] deals with T1, ELK1 (Homo sapiens, UniProt P19419 1-428).
T1 sequence: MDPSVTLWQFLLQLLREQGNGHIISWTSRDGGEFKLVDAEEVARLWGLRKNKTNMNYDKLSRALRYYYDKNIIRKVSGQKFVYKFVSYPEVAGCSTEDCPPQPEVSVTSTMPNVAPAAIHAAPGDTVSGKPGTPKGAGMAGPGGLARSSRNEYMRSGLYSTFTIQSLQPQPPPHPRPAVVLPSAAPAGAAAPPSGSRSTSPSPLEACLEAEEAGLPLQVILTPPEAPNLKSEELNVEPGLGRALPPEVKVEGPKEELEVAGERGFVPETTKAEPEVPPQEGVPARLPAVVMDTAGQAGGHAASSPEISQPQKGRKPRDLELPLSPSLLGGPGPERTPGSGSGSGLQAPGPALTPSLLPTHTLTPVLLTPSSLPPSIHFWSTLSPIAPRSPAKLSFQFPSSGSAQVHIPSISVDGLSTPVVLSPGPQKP
An outline of the steps:
(§1)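 Sequencing on an Illumina NextSeq500 followed washing, crosslinking with 0.1% formaldehyde, proximity ligation (BsaI/T4 ligase, 1 h, 37 °C) and PCR amplification of pools that had been incubated for 30 min at room temperature with 200 nmole of a random double-stranded 16-mer DNA library in Tris/NaCl/DTT/glycerol buffer. Each pool held DNA-barcoded human transcription factors, expressed in yeast as GST fusions and captured on glutathione beads, plus a tag-only sample. Binding signal is a hexamer's read frequency for a factor divided by its frequency in the tag-only sample.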

In assay [2] the target is T2, ERG (Homo sapiens, UniProt P11308 1-479).
T2 sequence: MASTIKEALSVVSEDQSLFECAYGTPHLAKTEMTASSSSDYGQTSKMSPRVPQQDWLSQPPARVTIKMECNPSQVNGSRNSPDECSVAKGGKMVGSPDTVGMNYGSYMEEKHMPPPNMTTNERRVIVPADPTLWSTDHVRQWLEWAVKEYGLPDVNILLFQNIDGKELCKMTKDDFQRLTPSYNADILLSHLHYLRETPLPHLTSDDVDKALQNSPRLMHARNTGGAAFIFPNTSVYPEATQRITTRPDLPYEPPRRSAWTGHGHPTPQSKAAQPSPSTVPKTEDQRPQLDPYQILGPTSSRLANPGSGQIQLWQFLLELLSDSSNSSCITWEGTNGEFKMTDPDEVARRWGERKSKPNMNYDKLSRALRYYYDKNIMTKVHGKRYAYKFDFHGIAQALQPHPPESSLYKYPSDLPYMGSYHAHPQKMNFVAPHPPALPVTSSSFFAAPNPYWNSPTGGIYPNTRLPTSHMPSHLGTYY
A digest of the protocol:
as §1

In assay [3] the target is T3, EHF (Homo sapiens, UniProt Q9NZC4 1-300).
T3 sequence: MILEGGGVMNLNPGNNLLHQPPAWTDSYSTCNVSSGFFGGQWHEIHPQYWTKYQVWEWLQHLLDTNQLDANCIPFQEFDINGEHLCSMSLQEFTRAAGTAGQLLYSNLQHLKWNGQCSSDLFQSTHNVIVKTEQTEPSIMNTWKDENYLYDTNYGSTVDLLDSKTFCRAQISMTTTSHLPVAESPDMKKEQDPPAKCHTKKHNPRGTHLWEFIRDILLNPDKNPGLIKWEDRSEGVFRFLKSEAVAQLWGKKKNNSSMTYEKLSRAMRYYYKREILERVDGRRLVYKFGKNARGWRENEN
An outline of the steps:
as §1

For assay [4], the target named is T4, SPIC (Homo sapiens, UniProt Q8N5J4 1-248).
T4 sequence: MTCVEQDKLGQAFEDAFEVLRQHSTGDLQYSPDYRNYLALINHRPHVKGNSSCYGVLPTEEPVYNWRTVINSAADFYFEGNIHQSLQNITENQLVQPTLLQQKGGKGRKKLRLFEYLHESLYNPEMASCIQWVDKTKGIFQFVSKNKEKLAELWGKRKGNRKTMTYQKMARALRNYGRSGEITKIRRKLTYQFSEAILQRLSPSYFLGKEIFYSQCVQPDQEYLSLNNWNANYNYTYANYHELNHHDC
A digest of the protocol: as §1

Assay [5] deals with ELF4 (Homo sapiens, UniProt Q99607 1-663). An outline of the steps: as §1
For assay [6], the target named is T5, ELK4 (Homo sapiens, UniProt P28324-2 1-405).
T5 sequence: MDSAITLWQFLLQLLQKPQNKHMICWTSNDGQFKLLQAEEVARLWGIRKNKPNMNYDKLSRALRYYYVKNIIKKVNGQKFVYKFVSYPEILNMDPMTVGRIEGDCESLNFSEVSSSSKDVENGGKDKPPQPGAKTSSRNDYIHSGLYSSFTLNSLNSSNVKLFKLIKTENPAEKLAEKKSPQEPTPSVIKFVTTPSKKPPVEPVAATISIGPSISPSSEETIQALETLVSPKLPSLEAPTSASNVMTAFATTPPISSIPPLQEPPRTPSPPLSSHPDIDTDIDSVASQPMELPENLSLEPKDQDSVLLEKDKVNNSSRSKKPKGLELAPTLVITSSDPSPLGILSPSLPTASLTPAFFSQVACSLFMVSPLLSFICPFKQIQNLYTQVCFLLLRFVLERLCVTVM
A digest of the protocol:
as §1

For assay [7], the target named is ETV1 (Homo sapiens, UniProt P50549 1-477). A digest of the protocol: as §1
For assay [8], the target named is T6, ETS2 (Homo sapiens, UniProt P15036 1-469).
T6 sequence: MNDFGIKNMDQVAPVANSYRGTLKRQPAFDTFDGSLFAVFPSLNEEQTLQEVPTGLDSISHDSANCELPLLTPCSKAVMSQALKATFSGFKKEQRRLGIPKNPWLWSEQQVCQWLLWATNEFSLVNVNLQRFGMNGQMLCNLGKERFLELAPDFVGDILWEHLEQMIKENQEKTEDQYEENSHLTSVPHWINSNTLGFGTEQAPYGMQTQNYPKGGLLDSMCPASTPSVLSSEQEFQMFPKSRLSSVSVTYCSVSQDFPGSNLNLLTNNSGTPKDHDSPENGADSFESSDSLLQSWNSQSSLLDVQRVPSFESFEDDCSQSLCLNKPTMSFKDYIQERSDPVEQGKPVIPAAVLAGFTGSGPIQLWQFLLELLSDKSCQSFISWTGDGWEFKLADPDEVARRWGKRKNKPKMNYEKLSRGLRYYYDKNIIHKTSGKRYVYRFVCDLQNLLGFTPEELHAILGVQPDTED
A digest of the protocol:
as §1

Assay [9] concerns the target T7, SPDEF (Homo sapiens, UniProt O95238 1-335).
T7 sequence: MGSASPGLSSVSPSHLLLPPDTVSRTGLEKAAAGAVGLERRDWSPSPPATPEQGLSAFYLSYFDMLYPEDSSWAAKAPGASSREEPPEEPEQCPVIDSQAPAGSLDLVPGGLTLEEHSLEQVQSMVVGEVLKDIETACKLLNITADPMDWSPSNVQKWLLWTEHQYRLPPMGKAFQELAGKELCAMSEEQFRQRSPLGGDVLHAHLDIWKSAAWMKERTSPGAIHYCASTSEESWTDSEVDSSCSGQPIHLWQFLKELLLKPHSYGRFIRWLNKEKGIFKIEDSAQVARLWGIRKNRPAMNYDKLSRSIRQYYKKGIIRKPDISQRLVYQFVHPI
A digest of the protocol:
as §1

The target of assay [10] is T8, ETV3 (Homo sapiens, UniProt P41162-2 1-143).
T8 sequence: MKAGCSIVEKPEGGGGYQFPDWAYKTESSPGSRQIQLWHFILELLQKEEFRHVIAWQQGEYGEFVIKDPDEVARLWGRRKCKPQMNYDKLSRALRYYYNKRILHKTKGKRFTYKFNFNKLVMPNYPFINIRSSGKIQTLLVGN
A digest of the protocol:
as §1

The target in assay [11] is T9, GABPA (Homo sapiens, UniProt Q06546 1-454).
T9 sequence: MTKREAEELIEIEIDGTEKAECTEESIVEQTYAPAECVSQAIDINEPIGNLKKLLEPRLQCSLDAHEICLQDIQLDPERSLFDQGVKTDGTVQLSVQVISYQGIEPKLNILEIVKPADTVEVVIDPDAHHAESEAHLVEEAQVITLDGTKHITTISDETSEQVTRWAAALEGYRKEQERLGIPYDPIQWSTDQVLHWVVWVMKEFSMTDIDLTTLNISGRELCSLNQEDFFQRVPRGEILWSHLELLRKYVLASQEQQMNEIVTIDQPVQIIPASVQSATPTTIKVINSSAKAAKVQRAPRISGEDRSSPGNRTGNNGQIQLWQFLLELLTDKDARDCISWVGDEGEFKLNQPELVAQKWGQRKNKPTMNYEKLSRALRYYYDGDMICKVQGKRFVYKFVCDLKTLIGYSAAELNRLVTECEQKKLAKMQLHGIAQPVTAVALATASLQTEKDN
A digest of the protocol: as §1

Assay [12] deals with ELF1 (Homo sapiens, UniProt P32519 1-619). An outline of the steps:
as §1

In assay [13] the target is SPIB (Homo sapiens, UniProt Q01892 1-262). A digest of the protocol: as §1
The target in assay [14] is T10, ELK3 (Homo sapiens, UniProt P41970 1-407).
T10 sequence: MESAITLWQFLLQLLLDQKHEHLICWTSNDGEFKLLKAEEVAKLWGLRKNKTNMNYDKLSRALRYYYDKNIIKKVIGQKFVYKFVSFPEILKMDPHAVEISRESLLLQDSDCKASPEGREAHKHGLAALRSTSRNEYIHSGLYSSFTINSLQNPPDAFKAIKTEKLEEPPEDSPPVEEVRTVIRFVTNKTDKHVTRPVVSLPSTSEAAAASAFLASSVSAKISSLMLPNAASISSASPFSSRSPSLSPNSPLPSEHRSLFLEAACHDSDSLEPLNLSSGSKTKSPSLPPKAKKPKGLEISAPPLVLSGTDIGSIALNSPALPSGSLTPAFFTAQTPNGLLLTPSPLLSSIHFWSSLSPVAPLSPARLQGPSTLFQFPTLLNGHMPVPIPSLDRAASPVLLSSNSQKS
A digest of the protocol: as §1

The target of assay [15] is T11, ERF (Homo sapiens, UniProt P50548 1-548).
T11 sequence: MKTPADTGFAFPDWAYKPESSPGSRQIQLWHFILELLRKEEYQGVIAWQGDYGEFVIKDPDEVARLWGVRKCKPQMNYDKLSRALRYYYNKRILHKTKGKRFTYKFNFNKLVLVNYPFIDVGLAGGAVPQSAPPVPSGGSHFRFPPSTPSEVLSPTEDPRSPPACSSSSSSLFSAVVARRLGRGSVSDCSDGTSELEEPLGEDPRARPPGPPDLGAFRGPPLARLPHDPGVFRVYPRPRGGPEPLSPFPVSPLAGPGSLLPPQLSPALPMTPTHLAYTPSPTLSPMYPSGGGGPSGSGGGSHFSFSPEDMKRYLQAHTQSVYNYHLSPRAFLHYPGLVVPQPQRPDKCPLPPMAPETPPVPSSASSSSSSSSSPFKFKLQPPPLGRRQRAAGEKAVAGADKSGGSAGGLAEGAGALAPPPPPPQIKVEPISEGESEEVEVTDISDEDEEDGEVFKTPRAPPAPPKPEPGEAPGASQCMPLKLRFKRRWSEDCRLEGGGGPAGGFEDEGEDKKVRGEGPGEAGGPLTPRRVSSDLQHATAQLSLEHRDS
A digest of the protocol: as §1

Assay [16] concerns the target T12, ETV3L (Homo sapiens, UniProt Q6ZN32 1-361).
T12 sequence: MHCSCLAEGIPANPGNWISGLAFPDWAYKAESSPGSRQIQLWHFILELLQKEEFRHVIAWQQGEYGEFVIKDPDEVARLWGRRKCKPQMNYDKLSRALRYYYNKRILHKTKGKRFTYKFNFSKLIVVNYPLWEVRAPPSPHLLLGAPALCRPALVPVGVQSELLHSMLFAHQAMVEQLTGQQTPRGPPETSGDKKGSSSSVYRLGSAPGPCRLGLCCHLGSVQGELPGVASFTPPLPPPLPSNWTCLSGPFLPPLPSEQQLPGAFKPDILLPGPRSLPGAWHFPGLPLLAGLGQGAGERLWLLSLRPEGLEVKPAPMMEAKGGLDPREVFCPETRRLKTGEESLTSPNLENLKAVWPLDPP
An outline of the steps: as §1

Chain of ELF4 (Q99607 whole entry): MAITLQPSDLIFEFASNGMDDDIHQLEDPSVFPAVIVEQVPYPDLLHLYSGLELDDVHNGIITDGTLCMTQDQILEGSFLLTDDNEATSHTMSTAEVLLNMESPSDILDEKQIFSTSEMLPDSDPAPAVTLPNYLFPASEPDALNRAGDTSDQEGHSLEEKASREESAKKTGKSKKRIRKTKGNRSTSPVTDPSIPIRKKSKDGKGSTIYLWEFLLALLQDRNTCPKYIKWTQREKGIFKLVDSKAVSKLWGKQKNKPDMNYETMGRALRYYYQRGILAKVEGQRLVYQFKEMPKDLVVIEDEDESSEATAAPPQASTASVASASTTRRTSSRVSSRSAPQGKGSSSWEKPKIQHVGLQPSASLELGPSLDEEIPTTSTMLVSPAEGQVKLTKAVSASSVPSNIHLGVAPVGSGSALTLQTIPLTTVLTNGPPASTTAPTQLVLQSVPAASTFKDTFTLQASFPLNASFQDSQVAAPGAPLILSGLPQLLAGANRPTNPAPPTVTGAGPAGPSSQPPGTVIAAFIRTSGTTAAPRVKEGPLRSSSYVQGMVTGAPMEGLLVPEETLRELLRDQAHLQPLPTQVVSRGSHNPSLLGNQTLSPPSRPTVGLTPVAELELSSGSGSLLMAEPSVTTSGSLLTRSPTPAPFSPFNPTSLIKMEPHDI
Chain of ETV1 (P50549 whole entry): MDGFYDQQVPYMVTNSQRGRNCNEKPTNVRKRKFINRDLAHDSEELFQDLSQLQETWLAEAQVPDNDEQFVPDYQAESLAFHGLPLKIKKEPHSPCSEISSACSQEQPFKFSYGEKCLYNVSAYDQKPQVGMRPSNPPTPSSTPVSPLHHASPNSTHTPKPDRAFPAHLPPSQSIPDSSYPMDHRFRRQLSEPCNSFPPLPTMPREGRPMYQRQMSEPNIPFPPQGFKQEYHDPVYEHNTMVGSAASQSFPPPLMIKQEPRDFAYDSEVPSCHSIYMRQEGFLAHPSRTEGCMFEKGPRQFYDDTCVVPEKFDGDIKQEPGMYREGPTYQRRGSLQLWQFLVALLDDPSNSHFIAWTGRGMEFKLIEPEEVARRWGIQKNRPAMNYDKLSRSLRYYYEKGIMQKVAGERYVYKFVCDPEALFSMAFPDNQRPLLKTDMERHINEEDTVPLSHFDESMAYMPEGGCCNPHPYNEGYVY
Chain of SPIB (Q01892 whole entry): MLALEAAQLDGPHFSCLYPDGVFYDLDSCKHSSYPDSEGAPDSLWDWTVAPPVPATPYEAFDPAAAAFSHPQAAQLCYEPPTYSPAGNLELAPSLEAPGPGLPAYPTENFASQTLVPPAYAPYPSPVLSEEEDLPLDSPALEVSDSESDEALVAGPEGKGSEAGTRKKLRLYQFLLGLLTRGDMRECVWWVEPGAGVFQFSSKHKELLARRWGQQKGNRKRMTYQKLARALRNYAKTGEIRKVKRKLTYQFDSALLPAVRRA
Chain of ELF1 (P32519 whole entry): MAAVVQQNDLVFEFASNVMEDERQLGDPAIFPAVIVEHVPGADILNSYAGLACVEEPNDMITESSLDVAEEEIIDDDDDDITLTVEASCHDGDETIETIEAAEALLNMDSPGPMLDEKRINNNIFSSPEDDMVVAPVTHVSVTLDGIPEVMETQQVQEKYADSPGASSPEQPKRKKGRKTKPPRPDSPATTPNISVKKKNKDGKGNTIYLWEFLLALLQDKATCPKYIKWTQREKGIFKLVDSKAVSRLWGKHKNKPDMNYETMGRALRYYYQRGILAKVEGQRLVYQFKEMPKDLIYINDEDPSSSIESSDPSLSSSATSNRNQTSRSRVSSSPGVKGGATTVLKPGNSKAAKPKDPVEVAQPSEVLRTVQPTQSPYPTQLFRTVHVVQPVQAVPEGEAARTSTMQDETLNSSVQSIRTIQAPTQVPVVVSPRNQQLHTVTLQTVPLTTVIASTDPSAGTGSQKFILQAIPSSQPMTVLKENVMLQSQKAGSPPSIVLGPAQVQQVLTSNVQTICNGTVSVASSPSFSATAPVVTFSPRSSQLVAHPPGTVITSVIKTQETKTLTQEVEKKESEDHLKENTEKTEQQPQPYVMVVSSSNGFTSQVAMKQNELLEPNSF

As to GCTAAG, the binding signal in assay [1] was 1.08 fold enrichment (6-mer frequency, TF over GST control); in [2], 1.01 fold enrichment (6-mer frequency, TF over GST control); in assay [3] it was 1.05 fold enrichment (6-mer frequency, TF over GST control); in assay [4] it was 1.08 fold enrichment (6-mer frequency, TF over GST control); in [5] it was 1.06 fold enrichment (6-mer frequency, TF over GST control); in assay [6], 1.18 fold enrichment (6-mer frequency, TF over GST control). The binding signal in [7] is 1 fold enrichment (6-mer frequency, TF over GST control); in assay [8], 1.04 fold enrichment (6-mer frequency, TF over GST control); in [9], 1.11 fold enrichment (6-mer frequency, TF over GST control); in assay [10], 1.04 fold enrichment (6-mer frequency, TF over GST control).
Take TGATAG: the binding signal was 1.07 fold enrichment (6-mer frequency, TF over GST control) in assay [1]; 1.03 fold enrichment (6-mer frequency, TF over GST control) in [11]; 1.09 fold enrichment (6-mer frequency, TF over GST control) in assay [12]; 1.01 fold enrichment (6-mer frequency, TF over GST control) in [3]; 1.05 fold enrichment (6-mer frequency, TF over GST control) in assay [13]; 1.09 fold enrichment (6-mer frequency, TF over GST control) in assay [14]. In addition, the binding signal in [4] is 1.05 fold enrichment (6-mer frequency, TF over GST control); in assay [5] it was 1.03 fold enrichment (6-mer frequency, TF over GST control); in [6], 1.02 fold enrichment (6-mer frequency, TF over GST control); in assay [15], 1.04 fold enrichment (6-mer frequency, TF over GST control); in assay [16] it was 1.05 fold enrichment (6-mer frequency, TF over GST control); in assay [8], 1.06 fold enrichment (6-mer frequency, TF over GST control). In addition, in [10], the binding signal was 1.05 fold enrichment (6-mer frequency, TF over GST control).
